Each sequence was assayed on VDR homodimer (NR concentration 270 nM) (assay: PBM binding z-score (relative to random genomic background probes); higher = stronger binding; sequences stand for … in GC…GCGATTGACAGCGTAGAATGAAGG).
Method in brief: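 Binding z-scores were set against random background probes. The data came from custom Agilent 4×180K protein-binding microarrays carrying double-stranded probes with 34-nt variable regions, incubated 1 h with ligand-free nuclear receptor dimers. Partner-specific antibodies detected binding, and scanned fluorescence was regression-normalized.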
CCTTACGGGTCACTCCAGGTTATAGCATCGGAGT gave a PBM binding z-score of 1.69.
Work on TTGCCTAGGTCATGGGCCAGTATACCACGCGAAC yielded a PBM binding z-score of 0.622.
TCTTGTAGATCAATGGTTAAGAAAGCCGAAGCCT showed a PBM binding z-score of -0.25.
For CCGACTGGGGCATAAGGTTACCCTAAGCCAGCCC, the PBM binding z-score was -0.217.
Sequence CCTTACTGGTCACTCCAGGTTATAGCATCGGAGT has a PBM binding z-score of 0.805.
ATCTCTAGGTCACCAAGTTCAGTGAATGCCGAAC showed a PBM binding z-score of 6.15.
AGAACGAGGGCAATGAGTTGTTAGCACGGGTGGC was tested, and the PBM binding z-score was 2.19.
In the case of GCTGCTACGTCAGGTTGGTCAGCTAACGGGTACG, the PBM binding z-score is reported as -0.226.
TAGCCTAGGTCAGACCGGGCCAGTATACGCTATA gave a PBM binding z-score of -0.324.
Sequence CCGAGTAGGTTATGGGGCACTCAGGCAACGGTGA has a PBM binding z-score of 0.0125.
Sequence GCTTACGGGTCAAAGGTGATAGCATGAATAGAAT has a PBM binding z-score of 1.07.
CCTACTGGGCCAAACAGGTCATTGATGCCGATAA was tested, and the PBM binding z-score was 1.53.
In the case of ATATGTAGGTTATGGGGTCATTCAGTTTGCGCAT, the PBM binding z-score is reported as 7.28.
ATCGAAAGGTCGTGAGGTTAGTATACAGAAAGGC showed a PBM binding z-score of 1.84.
Sequence GCGACTGGGGCAAAGCAGGTTTCCATAAGGTTGG has a PBM binding z-score of -0.34.
In the case of CCTACTAGGCCAAAAAGGTCATTGATGCCGATAA, the PBM binding z-score is reported as 2.99.
In the case of GCTGCTAGGTCAACTGTTGGTCAGCTAAAGCTCG, the PBM binding z-score is reported as -0.34.
AGAACGAGGGCACGTTGAGTTGATAGCAGAGTAG showed a PBM binding z-score of 2.13.
CGTCCAGGGTCAAAGGTCAGTGAAGAGATGACGG was tested, and the PBM binding z-score was 3.04.
In the case of ATCACTAGGTAAAAGTTCAGTGAATCCCGAGGAT, the PBM binding z-score is reported as 1.8.
Sequence CCAGATAGGTGAGAAGGTAACTCAGCCTCGATTA has a PBM binding z-score of -0.157.
With ACTATTAGTTAACTTAGGGCAACCGATACGACGC the PBM binding z-score was 0.283.
Sequence AGTCAAAGTTAACTAGGTAACGTAAGATTCAGCT has a PBM binding z-score of -0.183.
TCTTGTAGATCAAGCAGGTTAAGACAGCCTGAGT gave a PBM binding z-score of -0.155.
GCTAGTTGGTAAGTAAAAGGTCACACACCGGTCG gave a PBM binding z-score of 1.63.
Work on CGAACTAGGTCATTGACAGGACAGTGAGTAGTAA yielded a PBM binding z-score of 0.794.
TCTTGTAGATCAATAGAGGTCAAGAAAGTGCGCT showed a PBM binding z-score of 2.12.
Sequence ACTAACAGGCCAAGTTTGGGTCACTCAAACAAAG has a PBM binding z-score of 0.351.
With TCTATTAGTTGAAGGGCAAACGACGAGTCCGTTT the PBM binding z-score was 1.91.
GCTAGGTGGTCAGTAAAAGGTCACACACCGGTCG was tested, and the PBM binding z-score was 2.03.
ATCTCTAGGTAACAAGTACAGTGAAAGAGAGGAC gave a PBM binding z-score of 0.41.
Work on ATCTCTAGGTAAAAGCTCAGTGAATCCCGAGGAT yielded a PBM binding z-score of -0.497.
For TTACCAAGGTGCAGGTCGTTGATCCCTCTGTAGA, the PBM binding z-score was 0.805.
Work on AGACTGAGGTTATACGTAGATCAGGGAAGAAAGT yielded a PBM binding z-score of 0.49.
For CAAACTAGGTCAGAGGTCAAAGTCGAGCCAACCA, the PBM binding z-score was 4.21.
With GCGCGGAGGACAAGGTCAGAGCTTTGTCCGTAGA the PBM binding z-score was 0.885.
Work on TCTCGGAGGACACGAAAGGTCAGGGCTCGACATC yielded a PBM binding z-score of 0.976.
TATGCAGGGTCAAAGGCCAGAGTACGAATGTCGA showed a PBM binding z-score of 2.66.
Work on CCTAATGGGCCAAGGTCATTGATCAGTCAAAGCA yielded a PBM binding z-score of 3.34.
AGAACGAGGGCACGCGGAGTTGATAGCAGAGTAG gave a PBM binding z-score of 1.18.

Source: the supplement of paper PMC6555819
